In PubChem BioAssay (NCATS):
Results filed as inconclusive are left out. Entries that show only a call come without a potency. Activity calls are given as the source filed them. The call rests on the fitted dose curve; in most records, active means well fitted cell-killing curve with a large enough effect; inconclusive means small, poorly fitted or top-dose-only effect; inactive means flat fitted curve, though single readings scatter.

assay: Cell Viability - LYMP2-018 (AID 985); details: LYMP2-018 lymphoblastoid cells, viability (qHTS); series mostly up to 92.2 µM;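 further: compound exposure lasted 24 hr at 37 °C; nearly all actives have a fitted effect of over 50% in size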
Description: NIH Chemical Genomics Center [NCGC]
NIH Molecular Libraries Screening Centers Network [MLSCN]
National Institutes of Environmental Health Sciences [NIEHS]
National Toxicology Program [NTP]
We have developed a 1536-well cell-based assay for quantitative high throughput screening (qHTS) against a number of cell lines to determine in vitro cytotoxicity of small molecules. This particular assay uses a human lymphoblastoid cell line (LYMP2-018) purchased from Coriell Institute for Medical Research.
NCGC Assay Protocol Summary:
The CellTiter-Glo luminescent cell viability assay (Promega) is a homogeneous method to measure the number of viable cells in culture. The end point readout of this assay is based on quantitation of intracellular ATP, an indicator of metabolic activity, using the luciferase reaction. Luciferase catalyzes the oxidation of beetle Luciferin to oxyluciferin and light in the presence of ATP. The luminescent signal is proportional to amount of ATP present.
Using the CellTiter-Glo luminescent cell viability assay, the amount of cellular ATP was measured in the lymphoblastoid cell line with complete culture medium following compound treatment for 24 hours. The assay was performed in opaque white Kalypsys 1536-well plates. In the screen, tetraoctylammonium bromide was used as positive control. Library compounds were measured for their ability to cause acute toxicity in the cell line, as reflected by a decrease in intracellular ATP levels, in a concentration-dependent manner. […] AC50 values were determined from concentration-response data modeled with the standard Hill equation.
qHTS protocol for CellTiter Glo lymphoblastoid cellular assay
[Step] [Parameter] [Value] [Description]
1. Reagent; 5 uL; 2500 lymphoblastoid cells/well
2. Time; 5 hr; 37 C incubation
4. Controls; 23 nL; Tetraoctylammonium bromide 6.4pM to 92 uM
5. Time; 24 hr; 37 C incubation
6. Reagent; 5 uL; CellTiter Glo reagent
7. Time; 30 min; Room Temperature
8. Detection; Luminescence; Viewlux plate reader
Keywords: cell viability, cytotoxicity, lymphoblastoid cell line, luminescence, NTPHTS, NTPHTS_NCGC, NIEHS, DSSTox, MLSMR, MLSCN, NIH Roadmap, qHTS, NCGC
Potency means the concentration at half of the fitted maximal effect.

Structure (SMILES)	Potency
COc1ccc(CN(CCN(C)C)c2ccccn2)cc1	inactive
CCCCOCCOCCOCc1cc2c(cc1CCC)OCO2	inactive
Nc1nc(N)c2nc(-c3ccccc3)c(N)nc2n1	inactive
Nc1ncn([C@@H]2O[C@H](CO)[C@@H](O)[C@H]2O)c(=O)n1	7.94 µM (active)
CN=C(NC#N)NCCSCc1nc[nH]c1C	inactive
COC(=O)[C@H]1[C@H]2C[C@@H]3c4[nH]c5cc(OC)ccc5c4CCN3C[C@H]2C[C@@H](OC(=O)c2cc(OC)c(OC)c(OC)c2)[C@@H]1OC	50.1 µM (active)
NC(=O)N1c2ccccc2C=Cc2ccccc21	inactive
O=c1[nH]c(=O)n([C@H]2C[C@H](O)[C@@H](CO)O2)cc1Br	inactive
COc1cc(Cc2cnc(N)nc2N)cc(OC)c1OC	inactive
CCCCNC(=O)NS(=O)(=O)c1ccc(C)cc1	inactive
NC(=Nc1ccccc1)Nc1ccccc1	inactive
